# Hit rate of the full screen: of about 5,500 compounds, about 2,000 (36%) were called active. About 18% were inconclusive and are not listed. This is one part of the list. Values without a mark were called inactive. No stated cut-off is given here; in the data, active means normalized growth mostly below about 0.91 (no sharp cut-off); inconclusive means no clear call, values can overlap the other calls; inactive means mostly above about 0.92.
# Test: chemical genetic growth profiling, strain panel (AID 1159580);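 further: tested at 20 µM; growth read once vehicle control cultures reached saturation at 30 °C; 1 = growth at the plate median or of vehicle wells; lower values mean less growth of the strain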
# Conditions: growth OD
smiles,measurement,setting,value
COc1c(OC)c2occc2c2oc(=O)ccc12,normalized growth,"S. cerevisiae deletion strains, locus YJR066W, strain TOR1, active compounds read low",0.929
same,normalized growth,"S. cerevisiae deletion strains, locus YKL009W, strain mrt4, active compounds read low",0.957
same,normalized growth,"S. cerevisiae deletion strains, locus YKL068W, active compounds read low",0.978
same,normalized growth,"S. cerevisiae deletion strains, locus YKL085W, strain MDH1 (second series), active compounds read low",0.97
same,normalized growth,"S. cerevisiae deletion strains, locus YKL085W, strain MDH1, active compounds read low",0.97
same,normalized growth,"S. cerevisiae deletion strains, locus YKL160W, strain elf1, active compounds read low",0.942
same,normalized growth,"S. cerevisiae deletion strains, locus YKL190W, strain CNB1, active compounds read low",0.965
same,normalized growth,"S. cerevisiae deletion strains, locus YKR001C, strain vps1, active compounds read low",0.644 (active)
same,normalized growth,"S. cerevisiae deletion strains, locus YKR026C, strain gcn3, active compounds read low",0.967
same,normalized growth,"S. cerevisiae deletion strains, locus YKR091W, strain srl3, active compounds read low",0.985
same,normalized growth,"S. cerevisiae deletion strains, locus YLL001W, strain dnm1, active compounds read low",0.993
same,normalized growth,"S. cerevisiae deletion strains, locus YLL026W, active compounds read low",0.991
same,normalized growth,"S. cerevisiae deletion strains, locus YLL041C, strain sdh2, active compounds read low",0.975
same,normalized growth,"S. cerevisiae deletion strains, locus YLR027C, strain aat2, active compounds read low",0.964
same,normalized growth,"S. cerevisiae deletion strains, locus YLR039C, strain RIC1, active compounds read low",0.68
same,normalized growth,"S. cerevisiae deletion strains, locus YLR058C, strain SHM2, active compounds read low",0.96
same,normalized growth,"S. cerevisiae deletion strains, locus YLR102C, strain apc9, active compounds read low",0.983
same,normalized growth,"S. cerevisiae deletion strains, locus YLR113W, strain HOG1, active compounds read low",0.958
same,normalized growth,"S. cerevisiae deletion strains, locus YLR221C, strain rsa3, active compounds read low",0.952
same,normalized growth,"S. cerevisiae deletion strains, locus YLR258W, strain gsy2, active compounds read low",0.988
same,normalized growth,"S. cerevisiae deletion strains, locus YLR262C, strain YPT6 (second series), active compounds read low",0.939
same,normalized growth,"S. cerevisiae deletion strains, locus YLR262C, strain YPT6, active compounds read low",0.79
same,normalized growth,"S. cerevisiae deletion strains, locus YLR268W, strain sec22, active compounds read low",0.927
same,normalized growth,"S. cerevisiae deletion strains, locus YLR320W, strain mms22, active compounds read low",0.895
same,normalized growth,"S. cerevisiae deletion strains, locus YLR330W, strain CHS5, active compounds read low",0.939
same,normalized growth,"S. cerevisiae deletion strains, locus YLR342W, strain FKS1 (second series), active compounds read low",0.95
same,normalized growth,"S. cerevisiae deletion strains, locus YLR342W, strain FKS1, active compounds read low",0.992
same,normalized growth,"S. cerevisiae deletion strains, locus YLR357W, strain rsc2, active compounds read low",1.01
same,normalized growth,"S. cerevisiae deletion strains, locus YLR370C, strain arc18, active compounds read low",0.982
same,normalized growth,"S. cerevisiae deletion strains, locus YLR371W, strain rom2, active compounds read low",0.816 (active)
same,normalized growth,"S. cerevisiae deletion strains, locus YLR384C, strain iki3, active compounds read low",0.991
same,normalized growth,"S. cerevisiae deletion strains, locus YLR418C, strain cdc73, active compounds read low",0.754 (active)
same,normalized growth,"S. cerevisiae deletion strains, locus YML016C, strain PPZ1, active compounds read low",0.936
same,normalized growth,"S. cerevisiae deletion strains, locus YML032C, strain rad52, active compounds read low",0.915
same,normalized growth,"S. cerevisiae deletion strains, locus YML120C, strain ndi1, active compounds read low",0.948
same,normalized growth,"S. cerevisiae deletion strains, locus YML124C, strain tub3, active compounds read low",0.968
same,normalized growth,"S. cerevisiae deletion strains, locus YMR058W, strain fet3, active compounds read low",0.971
same,normalized growth,"S. cerevisiae deletion strains, locus YMR078C, strain ctf18, active compounds read low",0.955
same,normalized growth,"S. cerevisiae deletion strains, locus YMR125W, strain sto1, active compounds read low",1.01
same,normalized growth,"S. cerevisiae deletion strains, locus YMR129W, active compounds read low",0.986
same,normalized growth,"S. cerevisiae deletion strains, locus YMR205C, strain PFK2, active compounds read low",0.987
same,normalized growth,"S. cerevisiae deletion strains, locus YMR223W, strain ubp8, active compounds read low",0.933
same,normalized growth,"S. cerevisiae deletion strains, locus YMR231W, strain pep5, active compounds read low",0.987
same,normalized growth,"S. cerevisiae deletion strains, locus YMR263W, strain SAP30, active compounds read low",0.916
same,normalized growth,"S. cerevisiae deletion strains, locus YMR307W, strain GAS1, active compounds read low",0.816
same,normalized growth,"S. cerevisiae deletion strains, locus YNL067W, strain RPL9B, active compounds read low",0.941
same,normalized growth,"S. cerevisiae deletion strains, locus YNL071W, strain lat1, active compounds read low",0.929
same,normalized growth,"S. cerevisiae deletion strains, locus YNL183C, strain NPR1, active compounds read low",0.921
same,normalized growth,"S. cerevisiae deletion strains, locus YNL209W, strain ssb2, active compounds read low",0.976
same,normalized growth,"S. cerevisiae deletion strains, locus YNL233W, strain BNI4, active compounds read low",0.872
same,normalized growth,"S. cerevisiae deletion strains, locus YNL248C, strain rpa49, active compounds read low",0.906
same,normalized growth,"S. cerevisiae deletion strains, locus YNL250W, strain rad50, active compounds read low",0.989
same,normalized growth,"S. cerevisiae deletion strains, locus YNL271C, strain bni1, active compounds read low",0.965
same,normalized growth,"S. cerevisiae deletion strains, locus YNL298W, strain CLA4, active compounds read low",0.95
same,normalized growth,"S. cerevisiae deletion strains, locus YNL307C, strain MCK1, active compounds read low",0.859 (active)
same,normalized growth,"S. cerevisiae deletion strains, locus YNL322C, strain KRE1 (second series), active compounds read low",0.986
same,normalized growth,"S. cerevisiae deletion strains, locus YNL322C, strain KRE1, active compounds read low",0.973
same,normalized growth,"S. cerevisiae deletion strains, locus YNR049C, strain mso1, active compounds read low",0.985
same,normalized growth,"S. cerevisiae deletion strains, locus YNR052C, strain pop2, active compounds read low",0.948
same,normalized growth,"S. cerevisiae deletion strains, locus YOL012C, strain htz1",0.5
same,normalized growth,"S. cerevisiae deletion strains, locus YOL147C, strain pex11, active compounds read low",0.958
same,normalized growth,"S. cerevisiae deletion strains, locus YOR001W, strain rrp6, active compounds read low",0.936
same,normalized growth,"S. cerevisiae deletion strains, locus YOR061W, strain CKA2, active compounds read low",0.962
same,normalized growth,"S. cerevisiae deletion strains, locus YOR069W, strain VPS5, active compounds read low",0.968
same,normalized growth,"S. cerevisiae deletion strains, locus YOR070C, strain gyp1, active compounds read low",0.977
same,normalized growth,"S. cerevisiae deletion strains, locus YOR080W, strain dia2, active compounds read low",0.98
same,normalized growth,"S. cerevisiae deletion strains, locus YOR083W, strain WHI5, active compounds read low",0.908
same,normalized growth,"S. cerevisiae deletion strains, locus YOR106W, strain vam3, active compounds read low",0.946
same,normalized growth,"S. cerevisiae deletion strains, locus YOR136W, strain idh2, active compounds read low",0.995
same,normalized growth,"S. cerevisiae deletion strains, locus YOR144C, strain elg1, active compounds read low",0.954
same,normalized growth,"S. cerevisiae deletion strains, locus YOR184W, strain ser1, active compounds read low",0.859 (active)
same,normalized growth,"S. cerevisiae deletion strains, locus YOR231W, strain MKK1, active compounds read low",0.956
same,normalized growth,"S. cerevisiae deletion strains, locus YOR265W, strain rbl2, active compounds read low",0.985
same,normalized growth,"S. cerevisiae deletion strains, locus YOR270C, strain vph1, active compounds read low",0.857
same,normalized growth,"S. cerevisiae deletion strains, locus YOR290C, strain snf2, active compounds read low",0.944
same,normalized growth,"S. cerevisiae deletion strains, locus YOR316C, strain cot1, active compounds read low",0.985
same,normalized growth,"S. cerevisiae deletion strains, locus YPL051W, strain arl3, active compounds read low",0.933
same,normalized growth,"S. cerevisiae deletion strains, locus YPL055C, strain LGE1, active compounds read low",0.87
same,normalized growth,"S. cerevisiae deletion strains, locus YPL078C, strain atp4, active compounds read low",0.932
same,normalized growth,"S. cerevisiae deletion strains, locus YPL106C, strain sse1, active compounds read low",0.94
same,normalized growth,"S. cerevisiae deletion strains, locus YPL240C, strain hsp82, active compounds read low",0.958
same,normalized growth,"S. cerevisiae deletion strains, locus YPL241C, strain CIN2, active compounds read low",0.941
same,normalized growth,"S. cerevisiae deletion strains, locus YPL256C, strain CLN2, active compounds read low",0.973
same,normalized growth,"S. cerevisiae deletion strains, locus YPR119W, strain clb2, active compounds read low",0.98
same,normalized growth,"S. cerevisiae deletion strains, locus YPR141C, strain kar3, active compounds read low",0.985
same,normalized growth,"S. cerevisiae deletion strains, locus YPR163C, strain tif3, active compounds read low",0.917
same,normalized growth,"S. cerevisiae deletion strains, locus YPR167C, strain met16, active compounds read low",0.96
same,normalized growth,"S. cerevisiae deletion strains, strain wtn01, active compounds read low",0.957
same,normalized growth,"S. cerevisiae strains, strain wild type, active compounds read low",0.967
